Shown are actives, neighbours in structure and some others; about 1.7% of the full set was active somewhere.
HDAC3 inh: blocks human histone deacetylase 3; O15379; recombinant HDAC3, fluorogenic peptide/trypsin coupled, fluorescence; inhibition, % at 8.3 µM; hit rate 0.15% among 320,000; AID 2718; in the data active = inhibition above about 26%, passing the limit was not always enough
Fh CTSL1 inh: counter-screen for PFM18AAP inhibitors: inhibitors of F. hepatica cathepsin L1; recombinant F. hepatica cathepsin L1, Z-Leu-Arg-MCA fluorescence; hit rate 0.49% among 300,000; inhibition, % at 5.96 µM;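 active = inhibition above the mean of all tested compounds plus 3 SD, set per screening campaign, cut at about 17% in these data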;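 also: 0% = plate median of test compound wells and 100% = 1 µM Z-Phe-Ala-diazomethylketone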
m5-HT2A agonist: agonists of mouse serotonin 5-HT2A receptor (HTR2A); P35363; CHO-K1 mHTR2A beta-arrestin complementation, luminescence; percent of 30 µM serotonin response; activation, % at 7.6 µM; hit rate 0.66% among 360,000; AID 624169;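 active = activation above a run cutoff, the mean activation of all tested compounds plus 3 SD, cut at about 14% in these data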;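 also: 0% = plate median of compound wells and 100% = 30 µM serotonin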
Target sequence (P35363 whole entry, looked up): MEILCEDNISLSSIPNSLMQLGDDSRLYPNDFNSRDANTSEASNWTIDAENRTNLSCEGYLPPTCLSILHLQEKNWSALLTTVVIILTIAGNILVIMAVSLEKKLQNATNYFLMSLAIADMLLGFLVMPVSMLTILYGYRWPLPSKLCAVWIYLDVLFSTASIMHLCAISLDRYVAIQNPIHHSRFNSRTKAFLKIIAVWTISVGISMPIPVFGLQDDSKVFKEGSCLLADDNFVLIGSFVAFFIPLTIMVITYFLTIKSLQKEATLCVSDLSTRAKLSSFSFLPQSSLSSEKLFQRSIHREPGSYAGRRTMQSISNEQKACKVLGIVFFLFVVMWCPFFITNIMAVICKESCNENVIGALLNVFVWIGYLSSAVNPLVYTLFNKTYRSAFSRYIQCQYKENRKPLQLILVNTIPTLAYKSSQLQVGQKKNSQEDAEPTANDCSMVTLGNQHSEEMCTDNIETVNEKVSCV
LANA-H2B inh: blocks KSHV LANA binding to histone H2A/H2B; hit rate 0.6% among 320,000; cell-free LANA-H2A/H2B peptide, fluorescence polarization; AID 2629; inhibition, % (test concentration not listed); in the data active = inhibition mostly above about 10%, no sharp cut-off; inactive = mostly below about 6.7%
Starred values were filed as active, the others as inactive; . = not tested or not shown; + = active, no number; ! = repeats disagree.

SMILES	HDAC3 inh	Fh CTSL1 inh	m5-HT2A agonist	LANA-H2B inh
C[C@]12CCC3C(CC[C@H]4C[C@H](O)[C@H](O)C[C@]34C)C1CC[C@@H]2O (some centres undefined)	.	.	-3	.
Fc1ccc(CNCCc2c[nH]c3ccccc23)cc1	-9	0	6	-5
COc1ccc(C(=O)N2CCC3(CC2)OCCO3)cc1	-4	-4	8	0
COc1ccc(CCNCc2ccc(F)cc2)cc1OC	6	-5	-1	3
CC1=NCCc2c1[nH]c1cc(O)ccc21	-67	3	0	142*
OC(COCc1ccc(Cl)cc1)CN1CC=C(c2ccccc2)CC1 (centres undefined)	5	-2	19*!	0
Cc1ccc(S(=O)(=O)N2CC2(C)CCl)cc1 (centres undefined)	3	20*	2	1
COC(=O)C1=C(c2ccc(OC)c(OC)c2)C[C@@H]2CC[C@H]1N2C(=O)N1CCc2cc(OC)c(OC)cc2C1	-3	.	8	2
CC(C)CC(C)N (centres undefined)	-10	.	0	45*
COC(=O)c1nc(-c2ccc3c(n2)C(=O)C(N)=C(OC)C3=O)c(N)c(-c2ccc(OC)c(OC)c2O)c1C	2	110*	7	3
Cc1cnc[nH]1	1	.	-3	6
Cc1ccc(NP(=O)(Oc2ccccc2F)Oc2ccccc2F)cc1C	30*	5	1	.
Cc1cc(O)c(CN2CC=C(c3ccccc3)CC2)cc1C(C)C	2	-2	-13	-1
CCOC(=O)Cn1cc([N+](=O)[O-])nc1[N+](=O)[O-]	0	18*	-1	6
CC(C)C/C(=N/O)c1cn(C)c2ccccc12	0	-3	-2	-2
O=C(N/N=C/c1c(O)n(-c2cccc3ccccc23)c(=O)[nH]c1=O)c1ccncc1	4	-3	-6	0
Cc1cccc(NP(=O)(Oc2ccccc2F)Oc2ccccc2F)c1	20	3	0	.
CCCOP(=O)(OCCC)C(NC(=O)c1cc(OC)c(OC)c(OC)c1)c1ccccc1 (centres undefined)	3	17*	1	0
S=C1NC2(CCCCC2)NC12CCCCC2	-4	0	2	-5
CN(C(=O)COC(=O)c1cn(C)c2ccccc12)C1CCCCC1	7	.	3	0
Cn1cc(C=C(C#N)C#N)c2ccccc21	1	5	-3	+
C[C@]12CCC(=O)C=C1CC[C@@H]1[C@@H]2CC[C@]2(C)C(=O)CC[C@@H]12	-2	4	5	16*!
CCOP(=O)(OCC)C(O)c1cccc([N+](=O)[O-])c1 (centres undefined)	2	-1	-1	-1
Cc1cccc(CCNCc2cc3ccc(C)cc3[nH]c2=O)c1	-2	4	9	2
CCCCCc1cc(O)c2c3c(c(=O)oc2c1)CN(C)CC3	-1	6	-8	-3
SMILES	HDAC3 inh	Fh CTSL1 inh	m5-HT2A agonist	LANA-H2B inh
COc1ccccc1Cn1c(SCC(=O)C(C)(C)C)nc2cc(C(=O)N3CCC4(CC3)OCCO4)ccc2c1=O	2	0	.	12*
COc1ccc2[nH]cc(CCNCc3cccnc3)c2c1	-1	3	2	1
CC[C@@H](O)C[C@H]1CCC[C@@]2(C[C@@H]3OC(=O)/C=C/[C@@](C)(O)[C@@H](O)[C@H](C)[C@@H](O)[C@H](OC4CCC(N(C)C)C(C)O4)[C@@H](O)[C@](C)(O)CCCCC/C=C/[C@@H]4CC(C)(C)O[C@@]4(O)C[C@H](O2)[C@H]3C)O1 (some centres undefined)	.	.	0	.
CC(=O)Nc1cc(C(=O)N2CCC3(CC2)OCCO3)ccc1Sc1ccc(F)cc1	-5	2	6	29*
CCC(C)NC(=O)CCC(=O)OC1O[C@H]2OC3(C)CC[C@H]4[C@H](C)CCC(C1C)C24OO3 (some centres undefined)	6	.	-4	3
CCC(c1nnnn1-c1ccc(OC)cc1)N1CCC(n2c(=O)[nH]c3ccccc32)CC1 (centres undefined)	.	.	3	.
O=C(c1ccc2nc(-c3ccco3)c(-c3ccco3)nc2c1)N1CCC2(CC1)OCCO2	3	17*	1	5
C=CC1CN2CCC1CC2[C@@H](OC(=O)c1ccc(OC)cc1)c1ccnc2ccccc12 (some centres undefined)	2	-2	-4	32*
CSc1nnc(OC(=O)N(C)C)n1-c1ccc(Cl)cc1	-8	0	-6	0

Bioassay records deposited in PubChem by several laboratories.
